Where “and” joins values, the source holds several entries; their conditions need not be identical. Identical values can stand only once. For part of these data: Potency and affinity values are given separately.
Assays:
Set-up in all cases: scale not given: direction of the effect not stated beside the values
[1] = molecular target: Protein translocase subunit SecA (Escherichia coli (strain K12)) (UniProt P10408); experiment: Assay to Identify E. coli SecA ATPase Inhibitors; type: functional; conditions: 30 µM
Chain of Protein translocase subunit SecA (Escherichia coli (strain K12)) (P10408 whole entry): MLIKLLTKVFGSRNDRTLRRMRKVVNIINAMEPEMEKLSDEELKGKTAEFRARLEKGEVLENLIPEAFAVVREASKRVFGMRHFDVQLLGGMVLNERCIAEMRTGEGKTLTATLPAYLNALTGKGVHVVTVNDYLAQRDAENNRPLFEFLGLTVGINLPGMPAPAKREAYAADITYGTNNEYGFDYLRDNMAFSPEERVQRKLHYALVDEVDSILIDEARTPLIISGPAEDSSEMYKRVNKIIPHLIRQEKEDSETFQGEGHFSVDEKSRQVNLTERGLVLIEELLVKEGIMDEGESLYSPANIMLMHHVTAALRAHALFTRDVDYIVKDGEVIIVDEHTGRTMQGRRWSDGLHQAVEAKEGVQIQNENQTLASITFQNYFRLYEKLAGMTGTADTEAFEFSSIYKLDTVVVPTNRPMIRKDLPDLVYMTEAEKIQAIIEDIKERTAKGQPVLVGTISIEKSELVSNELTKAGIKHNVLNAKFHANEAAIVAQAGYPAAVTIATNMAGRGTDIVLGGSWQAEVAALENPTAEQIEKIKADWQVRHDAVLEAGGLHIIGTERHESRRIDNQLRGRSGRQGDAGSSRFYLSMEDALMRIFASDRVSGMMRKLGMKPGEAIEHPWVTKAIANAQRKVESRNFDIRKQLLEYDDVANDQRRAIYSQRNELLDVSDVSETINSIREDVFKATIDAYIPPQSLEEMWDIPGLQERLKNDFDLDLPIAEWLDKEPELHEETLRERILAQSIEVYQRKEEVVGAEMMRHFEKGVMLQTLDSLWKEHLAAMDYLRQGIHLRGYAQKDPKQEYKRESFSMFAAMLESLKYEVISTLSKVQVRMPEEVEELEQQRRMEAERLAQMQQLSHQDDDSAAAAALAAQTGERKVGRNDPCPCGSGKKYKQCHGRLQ

[2] = molecular target: T1, Ubiquitin-activating enzyme e1, putative (Leishmania donovani (strain BPK282A1)) (UniProt E9BSI1); experiment: Leishmania donovani Ubiquitin Activating Enzyme (LdE1); type: functional; conditions: 30 µM
T1 sequence (whole entry): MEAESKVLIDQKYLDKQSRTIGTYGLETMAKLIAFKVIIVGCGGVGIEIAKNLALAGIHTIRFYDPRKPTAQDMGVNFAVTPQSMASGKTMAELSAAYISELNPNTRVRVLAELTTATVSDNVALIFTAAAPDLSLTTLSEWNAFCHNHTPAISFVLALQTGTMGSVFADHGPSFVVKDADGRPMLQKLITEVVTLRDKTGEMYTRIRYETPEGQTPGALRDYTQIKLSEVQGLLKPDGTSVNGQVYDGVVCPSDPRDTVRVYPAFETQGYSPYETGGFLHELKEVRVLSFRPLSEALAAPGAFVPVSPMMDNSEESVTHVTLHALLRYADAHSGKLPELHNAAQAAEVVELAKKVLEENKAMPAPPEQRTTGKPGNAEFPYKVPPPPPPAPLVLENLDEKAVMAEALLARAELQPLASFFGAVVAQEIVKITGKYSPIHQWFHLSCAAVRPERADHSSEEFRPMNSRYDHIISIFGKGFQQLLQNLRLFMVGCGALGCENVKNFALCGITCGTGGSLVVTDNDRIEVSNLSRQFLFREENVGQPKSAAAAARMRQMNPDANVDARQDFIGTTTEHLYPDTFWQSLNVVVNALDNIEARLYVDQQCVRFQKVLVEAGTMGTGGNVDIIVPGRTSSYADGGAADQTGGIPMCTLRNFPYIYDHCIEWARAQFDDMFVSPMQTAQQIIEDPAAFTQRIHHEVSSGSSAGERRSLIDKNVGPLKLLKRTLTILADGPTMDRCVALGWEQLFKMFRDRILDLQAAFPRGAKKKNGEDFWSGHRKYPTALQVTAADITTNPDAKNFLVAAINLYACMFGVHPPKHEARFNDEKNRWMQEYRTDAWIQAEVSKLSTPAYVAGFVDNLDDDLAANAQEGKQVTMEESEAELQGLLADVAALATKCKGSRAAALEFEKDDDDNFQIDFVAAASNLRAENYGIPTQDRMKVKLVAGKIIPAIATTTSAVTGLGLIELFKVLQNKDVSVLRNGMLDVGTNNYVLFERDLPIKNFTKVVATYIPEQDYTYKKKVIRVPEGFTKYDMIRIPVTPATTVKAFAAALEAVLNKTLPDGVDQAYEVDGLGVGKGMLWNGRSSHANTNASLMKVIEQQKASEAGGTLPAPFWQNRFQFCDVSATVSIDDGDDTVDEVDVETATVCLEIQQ

[3] = molecular target: AMP-activated protein kinase, AMPK (Homo sapiens) (UniProt P54646+O43741+P54619+Q9UGJ0+Q9Y478+Q13131+Q9UGI9); experiment: AMP-dependent Kinase enzyme assay. An in vitro enzyme assay that detects ADP turnover that is directly proportional to AMPK activity. This uses naive AMPK that is activated during the assay with MK-8722; type: functional; conditions: 30 µM
[4] = molecular target: Sialic acid-binding Ig-like lectin 9 (Homo sapiens) (UniProt Q9Y336); experiment: Hs-Siglec9 ALPHAscreen SOP 20170721; conditions: 10 µM
Chain of Sialic acid-binding Ig-like lectin 9 (Homo sapiens) (Q9Y336 whole entry): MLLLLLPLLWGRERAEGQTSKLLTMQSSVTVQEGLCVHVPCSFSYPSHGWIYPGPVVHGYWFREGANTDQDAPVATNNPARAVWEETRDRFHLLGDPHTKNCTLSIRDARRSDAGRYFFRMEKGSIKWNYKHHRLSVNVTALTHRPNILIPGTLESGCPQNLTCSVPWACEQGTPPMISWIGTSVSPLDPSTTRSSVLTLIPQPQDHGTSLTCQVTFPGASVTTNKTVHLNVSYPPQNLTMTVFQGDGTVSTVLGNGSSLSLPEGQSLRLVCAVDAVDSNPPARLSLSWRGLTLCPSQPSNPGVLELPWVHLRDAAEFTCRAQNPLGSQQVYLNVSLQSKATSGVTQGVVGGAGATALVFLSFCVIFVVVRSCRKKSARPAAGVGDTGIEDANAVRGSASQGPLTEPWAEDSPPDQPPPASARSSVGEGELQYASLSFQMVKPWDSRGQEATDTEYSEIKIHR

Trypanosoma cruzi = experiment: Trypanosoma cruzi phosphomannomutase and mannose-1-phosphate guanylyltransferase assay; type: functional; conditions: 10 µM
[5] = molecular target: T2, Arginase-2, mitochondrial (Homo sapiens) (UniProt P78540); experiment: in vitro enzyme assay to detect the production of urea directly proportional to the activity of Arginase II; type: functional; further: in the data most compounds retested in dose-response had high values
T2 sequence (whole entry): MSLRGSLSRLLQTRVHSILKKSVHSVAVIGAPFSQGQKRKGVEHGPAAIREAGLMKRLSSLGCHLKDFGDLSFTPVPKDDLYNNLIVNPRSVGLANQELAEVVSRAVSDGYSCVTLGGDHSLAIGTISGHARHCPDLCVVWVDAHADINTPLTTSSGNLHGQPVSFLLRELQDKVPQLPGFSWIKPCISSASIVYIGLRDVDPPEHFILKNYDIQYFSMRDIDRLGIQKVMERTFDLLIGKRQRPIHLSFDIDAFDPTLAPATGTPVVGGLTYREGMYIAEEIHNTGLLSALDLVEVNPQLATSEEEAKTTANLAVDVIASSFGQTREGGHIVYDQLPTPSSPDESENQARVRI

[6] = molecular target: T3, Proteasome subunit beta (Trypanosoma cruzi) (UniProt O96673); experiment: Trypanosoma cruzi proteasome chymotrypsin-like activity (TcProtChymo) assay.; further: in the data most compounds retested in dose-response had high values; type: functional; conditions: 9.37 µM
T3 sequence (whole entry): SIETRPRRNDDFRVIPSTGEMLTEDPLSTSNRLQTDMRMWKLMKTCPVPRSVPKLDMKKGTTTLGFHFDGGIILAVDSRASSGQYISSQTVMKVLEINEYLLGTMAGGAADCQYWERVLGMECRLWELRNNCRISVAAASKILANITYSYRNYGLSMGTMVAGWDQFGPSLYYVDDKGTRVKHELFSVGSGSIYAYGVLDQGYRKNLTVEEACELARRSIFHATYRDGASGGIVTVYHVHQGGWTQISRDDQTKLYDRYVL

Homo sapiens = species: Homo sapiens; experiment: To identify inhibition of the IFN signalling (Jak-Stat) pathway via expression of an eGFP reporter gene under the control of an IFN-stimulated response element (ISRE) containing MxA promoter.; type: functional; conditions: 30 µM
[7] = molecular target: T4, Tyrosyl-tRNA synthetase, putative (Trypanosoma cruzi (strain CL Brener)) (UniProt Q4DSP6); experiment: Trypanosoma cruzi tyrosyl tRNA synthetase (TcYRS) _High Tyrosine SOP; type: functional; conditions: 30 µM; further: in the data most compounds retested in dose-response had high values
T4 sequence (whole entry): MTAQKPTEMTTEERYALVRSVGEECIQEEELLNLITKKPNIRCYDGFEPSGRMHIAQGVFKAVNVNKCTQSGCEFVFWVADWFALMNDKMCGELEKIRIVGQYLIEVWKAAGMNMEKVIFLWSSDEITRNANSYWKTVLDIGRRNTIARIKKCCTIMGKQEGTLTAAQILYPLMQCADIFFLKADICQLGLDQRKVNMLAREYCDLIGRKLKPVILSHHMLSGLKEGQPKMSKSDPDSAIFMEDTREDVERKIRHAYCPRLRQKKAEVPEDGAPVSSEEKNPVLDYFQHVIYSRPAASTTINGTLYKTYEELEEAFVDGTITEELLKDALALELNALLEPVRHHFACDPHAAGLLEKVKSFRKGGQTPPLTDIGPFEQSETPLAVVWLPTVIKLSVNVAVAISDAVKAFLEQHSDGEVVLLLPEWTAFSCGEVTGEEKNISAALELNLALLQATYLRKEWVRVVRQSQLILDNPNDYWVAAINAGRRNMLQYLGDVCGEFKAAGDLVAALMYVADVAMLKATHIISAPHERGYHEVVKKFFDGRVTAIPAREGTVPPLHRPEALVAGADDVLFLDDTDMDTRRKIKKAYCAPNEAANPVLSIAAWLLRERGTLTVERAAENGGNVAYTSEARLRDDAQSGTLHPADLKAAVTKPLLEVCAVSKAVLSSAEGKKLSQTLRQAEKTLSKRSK

[8] = molecular target: T4, Tyrosyl-tRNA synthetase, putative (Trypanosoma cruzi (strain CL Brener)); experiment: Trypanosoma cruzi tyrosyl tRNA synthetase (TcYRS) SOP; type: functional; conditions: 30 µM
[9] = molecular target: Chromo domain-containing protein 1 (Saccharomyces cerevisiae (strain ATCC 204508 / S288c) (Baker's yeast)) (UniProt P32657); experiment: ScCHD-1 Enzyme Inhibition Assay; type: functional; conditions: 30 µM; further: in the data most compounds retested in dose-response had high values
Chain of Chromo domain-containing protein 1 (Saccharomyces cerevisiae (strain ATCC 204508 / S288c) (Baker's yeast)) (P32657 whole entry, the tested form may be a part): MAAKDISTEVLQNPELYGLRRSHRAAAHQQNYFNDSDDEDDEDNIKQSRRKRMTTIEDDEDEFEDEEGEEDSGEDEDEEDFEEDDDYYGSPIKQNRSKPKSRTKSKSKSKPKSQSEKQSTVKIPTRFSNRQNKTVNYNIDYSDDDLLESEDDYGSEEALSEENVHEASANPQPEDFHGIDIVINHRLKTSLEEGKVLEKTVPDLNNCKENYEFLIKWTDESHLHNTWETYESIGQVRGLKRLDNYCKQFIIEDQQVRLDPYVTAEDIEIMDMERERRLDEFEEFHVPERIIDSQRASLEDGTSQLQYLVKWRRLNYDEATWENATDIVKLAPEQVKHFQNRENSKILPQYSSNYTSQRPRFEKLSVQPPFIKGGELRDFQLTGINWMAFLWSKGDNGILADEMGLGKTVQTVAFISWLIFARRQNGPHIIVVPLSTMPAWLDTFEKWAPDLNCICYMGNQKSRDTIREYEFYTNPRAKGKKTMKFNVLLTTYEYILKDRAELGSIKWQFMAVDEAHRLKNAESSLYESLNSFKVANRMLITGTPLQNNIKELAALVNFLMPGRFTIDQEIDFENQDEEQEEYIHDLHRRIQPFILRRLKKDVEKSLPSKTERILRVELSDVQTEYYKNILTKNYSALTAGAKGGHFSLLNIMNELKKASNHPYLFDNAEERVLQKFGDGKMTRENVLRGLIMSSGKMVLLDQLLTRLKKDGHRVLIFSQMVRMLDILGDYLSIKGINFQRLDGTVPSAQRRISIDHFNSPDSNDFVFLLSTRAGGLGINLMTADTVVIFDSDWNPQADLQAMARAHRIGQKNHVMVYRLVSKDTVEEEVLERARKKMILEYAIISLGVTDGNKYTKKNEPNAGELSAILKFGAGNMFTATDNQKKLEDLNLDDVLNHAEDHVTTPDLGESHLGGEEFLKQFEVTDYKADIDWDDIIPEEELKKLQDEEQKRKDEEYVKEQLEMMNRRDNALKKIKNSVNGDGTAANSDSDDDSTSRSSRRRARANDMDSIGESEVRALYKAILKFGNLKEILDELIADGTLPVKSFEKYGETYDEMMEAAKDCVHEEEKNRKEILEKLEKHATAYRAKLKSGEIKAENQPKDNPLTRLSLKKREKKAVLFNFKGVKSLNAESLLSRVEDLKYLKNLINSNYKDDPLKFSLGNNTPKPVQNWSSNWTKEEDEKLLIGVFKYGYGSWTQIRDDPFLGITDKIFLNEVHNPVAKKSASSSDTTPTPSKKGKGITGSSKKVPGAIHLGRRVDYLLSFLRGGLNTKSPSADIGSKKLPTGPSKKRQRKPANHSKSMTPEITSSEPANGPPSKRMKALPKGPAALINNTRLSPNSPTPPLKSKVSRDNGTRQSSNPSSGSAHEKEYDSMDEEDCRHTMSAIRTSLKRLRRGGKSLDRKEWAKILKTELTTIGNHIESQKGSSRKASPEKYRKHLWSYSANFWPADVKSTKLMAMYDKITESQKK

N/A = experiment: Trypanosoma cruzi proteasome luciferase counter-screen; type: functional; conditions: 9.37 µM

Row | SMILES | Percent Effect [1] | Percent Effect [2] | Percent Effect [3] | Percent Effect [4] | Percent Effect (Trypanosoma cruzi) | Percent Effect ([5]; 30 µM) | Percent Effect ([5]; 33.3 µM) | Percent Effect [6] | Percent Effect (Homo sapiens) | Percent Effect [7] | Percent Effect [8] | Percent Effect [9] | Percent Effect (N/A)
1 | Cn1cc(CC2CCN(C(=O)NCc3cn4ccsc4n3)C2)cn1 (configuration not stated) | -6.21% | 13.2% | -5.79% | -0.407% | 5.36% | 2.7% | -18.9% | 12.2% | 4.6% | 6.38% | 18.2% | -14.5% | –
2 | Cc1nn(CCO)c(C)c1CNC1CCC(C)(C)c2ccccc21 (configuration not stated) | -3.92% | 8% | -5.82% | 14.7% | 7.3% | 2.7% | 9.38% | 9.42% | 23.6% | 1.64% | 13.6% | -6.8% | –
3 | O=C(Cc1ccccn1)N1CCC2(CC1)CC(Oc1ccccn1)CO2 (configuration not stated) | -3.31% | 10.7% | 4.11% | 0.184% | -1.18% | 2.7% | -5.36% | 12.2% | 12.5% | 7.45% | 16.7% | -7.71% | –
4 | O=C(Cn1nc2c(cc1=O)CCCC2)N[C@@H](C(=O)O)c1ccccc1 | -1.59% | 9.33% | 0.931% | 7.75% | 3.34% | 8.11% | 0.176% | 12.2% | 14.1% | 10.6% | 20.5% | -5.57% | –
5 | CCOc1cc(/C=C/c2ncc(C(=O)O)s2)ccc1O | -3.57% | 11.4% | 44.7% | 0.0396% | -3.38% | – | 4.95% | 47.2% and 46.2% and 45.3% | 7.54% | 4.17% | 7.59% | -20.7% | 10.5% and 16.9%
6 | Cc1ccc(S(=O)(=O)N2CCc3nc(C4CCNCC4)ncc3C2)cc1 | -3.69% | 9.46% | -15.7% | 1.15% | 2.77% | – | -4.41% | 21.6% and 22.5% and 38.9% | 9.56% | 17.2% | 24.7% | -21.4% | 8.48% and 9.51%
7 | Cc1cc(C(=O)N2C[C@@H](C(=O)O)[C@H](c3ccccc3C)C2)c(C)o1 | -6.29% | 2.7% | 4.96% | -6.42% | -7.92% | 4.87% | -2.23% | 11.2% | 18.7% | 1.07% | 3.7% | -4.1% | –
8 | COc1cccc(-c2nc(C)c(C(=O)N[C@@H](C)C(=O)O)s2)c1 | -0.174% | 12% | -0.167% | -2.7% | -2.36% | – | -12.5% | 77.2% and 81.5% and 84.7% | 5.55% | 9.52% | 12.8% | -7.59% | 56.5% and 53.9%
9 | Cc1ccc(-c2nc(CN3CCC(C(=O)N(C)C)CC3)cs2)o1 | -3.42% | -1.27% | -1.3% | -4.8% | -0.103% | – | -1.94% | 38.5% and 41.6% and 46.1% | 21.9% | 12.5% | 22.8% | -29.5% | 21.6% and 19.9%
10 | Cc1ccc(C(=O)Nc2cn[nH]c2)cc1C | 0.399% | 18.4% | 16.7% | 3.99% | 0.188% | – | 1.15% | 53% and 40.4% and 50.9% | 5.81% | 11.3% | 24.4% | -9.31% | 27.1% and 25%
11 | Cc1nc(CN2CCCC(N(C)Cc3cscn3)C2)no1 (configuration not stated) | -5.04% | 5.2% | -1.86% | -3.2% | 7.54% | – | -6.11% | 40.2% and 44.8% and 59.4% | 17.1% | 3.81% | 11.8% | -17.6% | 16.1% and 22%
12 | Cn1cc(-c2cnc(N3CCCC3)nc2)cc1C(=O)O | -4.18% | 8.11% | 4.07% | 6.18% | 6.05% | – | 22.9% | 95.3% and 96.7% and 97.6% | -5.85% | 5.94% | 13.4% | -8.33% | 80% and 80.9%
13 | Cc1noc([C@H]2C[C@H]3OCC[C@H]3N(Cc3ccc4c(c3)OCO4)C2)n1 | -1.12% | 13.5% | 5.01% | -6.24% | -0.88% | – | 6.05% | 11.4% and 30.6% and 12.5% | -2.22% | 5.41% | 17.9% | -3.92% | 7.96% and 8.15%
14 | O=C(N[C@@H]1CN(Cc2ccsc2)[C@@H]2CCCO[C@@H]21)C1CC1 | -8.12% | 18.7% | -4.7% | 2.36% | -0.193% | – | -57.9% | 37.3% and 23.2% and 22.2% | -2.14% | 4.17% | 17.5% | -7.56% | 7.24% and 10.5%
15 | CC(O)CNCc1ccc(OCc2ccc3c(c2)OCCO3)cc1 (configuration not stated) | 0.112% | 10.5% | 0.644% | -9.17% | -3.6% | – | -2.37% | 61.5% and 58.6% and 62.4% | -4.62% | 1.06% | 5.2% | -3.79% | 31.4% and 28.6%
16 | c1cc(OCc2ccc3c(c2)OCCO3)ccc1CNC1CC1 | 5.92% | 0% | 13.6% | -13.3% | -7.3% | – | -5.92% | 91.2% and 90% and 88.4% | 23% | -2.13% | 5.2% | -5.94% | 63.7% and 65.3%
